# Data from PubChem BioAssay.
# Active and inactive are the calls of the source.
# Legend:
# [1] = test system: Plasmodium falciparum Sir2 (PF13_0152, Sir2A); assay: Plasmodium falciparum Sir2A binding compounds – biochemical, small-molecule microarray, 635 nm fluorescence, primary screen (AID 1098); conditions: fluorescence 635 nm, higher = more signal;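 also: score merges spot fluorescence intensity with its signal-to-noise ratio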
# [2] = probe aDKK1 binding to arrayed compounds – biochemical, biotinylated probe, 635/667 nm fluorescence, primary screen (AID 1099); conditions: small-molecule microarray, higher = more signal;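 also: score merges 667nm spot fluorescence with signal to noise across triplicate slides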
# [3] = probe aCHRDL2 binding to arrayed compounds – biochemical, biotinylated probe, 635/667 nm fluorescence, primary screen (AID 1100); conditions: small-molecule microarray, higher = more signal
# [4] = change in splice reporter luminescence, either direction, cell-based, HEK293, spliceosome inhibition project, primary screen (AID 1101); conditions: HEK293 splicing luciferase reporter, 24 h, higher = more signal, called active from +8 up or from −8 down;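 also: HEK293 cells carrying a splicing-competent luciferase reporter gene; test concentration not given here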
# [5] = biological target: Fibroblast growth factor 10 (Homo sapiens) (UniProt O15520); assay: compounds binding fibroblast growth factor 10 – biochemical, small-molecule microarray, 635 nm fluorescence, primary screen (AID 1102); conditions: FGF10 binding, fluorescence 635 nm, higher = more signal
# Chain of Fibroblast growth factor 10 (Homo sapiens) (O15520 whole entry, looked up): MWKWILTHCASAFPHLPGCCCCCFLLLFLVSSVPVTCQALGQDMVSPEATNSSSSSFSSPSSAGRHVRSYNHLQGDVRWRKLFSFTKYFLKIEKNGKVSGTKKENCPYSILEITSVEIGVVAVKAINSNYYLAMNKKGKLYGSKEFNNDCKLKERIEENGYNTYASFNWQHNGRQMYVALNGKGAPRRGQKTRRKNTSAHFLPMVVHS
# [6] = test system: glycogen synthase kinase-3 (GSK3A per assay name; protocol says GSK3B); assay: compounds binding glycogen synthase kinase-3 – biochemical, small-molecule microarray, 635 nm fluorescence, GSK3A, primary screen (AID 1103); conditions: fluorescence 635 nm, higher = more signal; also: the record names both GSK3A and GSK3B
# [7] = biological target: Epidermal growth factor receptor (Homo sapiens) (UniProt P00533); assay: compounds binding epidermal growth factor receptor – biochemical, small-molecule microarray, 635 nm fluorescence, primary screen (AID 1104); conditions: EGFR binding, higher = more signal;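 also: score merges 667 nm emission intensity with spot signal to noise over triplicate slides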
# Chain of Epidermal growth factor receptor (Homo sapiens) (P00533 whole entry, looked up): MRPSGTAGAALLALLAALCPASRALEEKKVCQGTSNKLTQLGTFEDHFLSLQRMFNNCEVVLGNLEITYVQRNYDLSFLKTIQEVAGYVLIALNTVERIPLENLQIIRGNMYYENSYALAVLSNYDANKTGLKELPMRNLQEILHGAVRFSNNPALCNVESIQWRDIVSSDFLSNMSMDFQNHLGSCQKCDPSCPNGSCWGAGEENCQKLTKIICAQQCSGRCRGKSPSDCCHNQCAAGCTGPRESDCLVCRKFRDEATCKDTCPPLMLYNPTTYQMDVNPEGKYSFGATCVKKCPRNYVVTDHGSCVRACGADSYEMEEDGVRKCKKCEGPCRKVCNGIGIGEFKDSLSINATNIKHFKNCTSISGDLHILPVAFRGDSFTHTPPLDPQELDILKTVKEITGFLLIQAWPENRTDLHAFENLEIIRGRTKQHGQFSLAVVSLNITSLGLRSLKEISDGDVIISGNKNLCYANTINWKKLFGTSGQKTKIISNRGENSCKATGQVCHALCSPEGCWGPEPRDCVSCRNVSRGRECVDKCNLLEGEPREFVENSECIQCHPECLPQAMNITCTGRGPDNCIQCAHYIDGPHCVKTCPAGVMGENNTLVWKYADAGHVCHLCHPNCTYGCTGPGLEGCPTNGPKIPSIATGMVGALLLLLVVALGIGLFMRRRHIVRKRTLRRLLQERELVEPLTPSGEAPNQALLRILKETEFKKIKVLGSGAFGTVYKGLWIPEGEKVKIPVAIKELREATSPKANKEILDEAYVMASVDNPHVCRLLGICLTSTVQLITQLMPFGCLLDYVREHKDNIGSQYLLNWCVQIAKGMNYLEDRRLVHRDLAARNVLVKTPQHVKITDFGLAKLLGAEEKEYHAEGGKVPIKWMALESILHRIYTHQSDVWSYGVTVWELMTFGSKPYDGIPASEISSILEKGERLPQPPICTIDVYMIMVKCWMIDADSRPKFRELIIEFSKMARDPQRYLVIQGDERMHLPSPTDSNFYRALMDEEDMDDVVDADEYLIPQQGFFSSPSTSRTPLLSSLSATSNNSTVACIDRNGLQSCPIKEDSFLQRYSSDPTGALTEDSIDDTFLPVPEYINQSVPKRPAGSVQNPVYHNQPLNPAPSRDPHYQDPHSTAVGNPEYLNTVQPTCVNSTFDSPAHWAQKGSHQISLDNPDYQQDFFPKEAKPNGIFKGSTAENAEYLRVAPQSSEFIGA
# [8] = biological target: Follistatin-related protein 3 (Homo sapiens) (UniProt O95633); assay: compounds binding follistatin-related protein 3 – biochemical, small-molecule microarray, 635 nm fluorescence, primary screen (AID 1105); conditions: FSTL3 binding, higher = more signal;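 also: score merges emission near 667 nm and signal to noise per printed spot across three slides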
# Chain of Follistatin-related protein 3 (Homo sapiens) (O95633 whole entry, looked up): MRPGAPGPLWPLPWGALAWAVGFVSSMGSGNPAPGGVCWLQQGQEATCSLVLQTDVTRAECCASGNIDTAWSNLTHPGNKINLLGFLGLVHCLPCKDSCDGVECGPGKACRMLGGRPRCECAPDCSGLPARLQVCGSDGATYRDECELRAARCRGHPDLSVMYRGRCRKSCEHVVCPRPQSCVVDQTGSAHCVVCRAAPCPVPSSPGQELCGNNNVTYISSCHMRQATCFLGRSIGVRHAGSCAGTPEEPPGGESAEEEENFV
# [9] = biological target: Dickkopf-related protein 1 (Homo sapiens) (UniProt O94907); assay: small molecules binding DKK1 protein – biochemical, small-molecule microarray, 635 nm fluorescence scan, primary screen (AID 1106); conditions: higher = more signal;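 also: score merges emission near 667 nm with signal to noise over three replicate slides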
# Chain of Dickkopf-related protein 1 (Homo sapiens) (O94907 whole entry, looked up): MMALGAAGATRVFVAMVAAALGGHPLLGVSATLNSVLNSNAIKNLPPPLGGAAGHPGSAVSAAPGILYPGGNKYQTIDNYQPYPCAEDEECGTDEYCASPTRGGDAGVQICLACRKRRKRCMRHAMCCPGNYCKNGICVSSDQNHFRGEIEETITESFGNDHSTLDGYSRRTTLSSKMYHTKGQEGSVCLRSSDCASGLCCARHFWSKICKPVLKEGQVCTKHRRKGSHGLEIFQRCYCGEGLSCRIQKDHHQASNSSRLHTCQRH
# [10] = test system: Inhibin beta A chain (activin A); assay: small molecules binding activin A – biochemical, small-molecule microarray, 635 nm fluorescence scan, primary screen (AID 1107); conditions: INHBA, higher = more signal;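 also: mouse activin A protein probed at 4.33 µg/mL on printed slides; score merges bound-protein fluorescence near 667 nm with spot signal-to-noise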
# [11] = test system: Human papillomavirus type 1a protein E7 (residues 44-93); assay: small molecules binding HPV E7 44-93 – biochemical, small-molecule microarray, residues 44-93, 635 nm fluorescence, primary screen (AID 1108); conditions: fluorescence 635 nm, higher = more signal;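 also: E7 fragment applied at 1 µg/mL in TBST for 1 h at 4 C; score combines spot fluorescence with its signal to noise ratio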
# [12] = hepatitis C replication reporter changes, two-sided – Huh7 cells, luciferase reporter, HCV replication inhibitor project, primary screen (AID 1109); conditions: Huh7 HCV replicon luciferase reporter, 48 h; higher = more signal;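 also: huh7 hepatoma cells harbouring a luciferase neomycin HCV replicon reporter; luciferase luminescence as measure of HCV replicon replication; test concentration not given here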
# [13] = biological target: Left-right determination factor 2 (Homo sapiens) (UniProt O00292); assay: small molecules binding LEFTY2 protein – biochemical, small-molecule microarray, 635 nm fluorescence scan, primary screen (AID 1110); conditions: higher = more signal
# Chain of Left-right determination factor 2 (Homo sapiens) (O00292 whole entry, looked up): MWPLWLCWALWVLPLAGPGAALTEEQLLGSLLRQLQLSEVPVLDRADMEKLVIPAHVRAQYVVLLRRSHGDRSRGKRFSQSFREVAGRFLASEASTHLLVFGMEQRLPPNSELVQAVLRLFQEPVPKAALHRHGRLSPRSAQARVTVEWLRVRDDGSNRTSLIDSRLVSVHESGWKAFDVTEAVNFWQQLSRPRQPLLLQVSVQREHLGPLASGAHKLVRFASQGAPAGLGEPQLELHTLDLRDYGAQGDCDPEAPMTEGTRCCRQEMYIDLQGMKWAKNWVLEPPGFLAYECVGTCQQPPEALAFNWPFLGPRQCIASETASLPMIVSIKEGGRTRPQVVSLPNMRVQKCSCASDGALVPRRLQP
# [14] = biological target: Calmodulin-1 (Homo sapiens) (UniProt P0DP23); assay: small molecules binding calmodulin-1 with EGTA – biochemical, small-molecule microarray, Cy5-labelled CALM1, profiling panel (AID 1111); conditions: Cy5-CALM1 binding fluorescence, higher = more signal;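 also: labelled calmodulin applied in Tris saline Tween buffer holding calcium plus EGTA and DTT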
# [15] = biological target: Calmodulin-1 (Homo sapiens) (UniProt P0DP23); assay: small molecules binding Ca-loaded calmodulin-1 – biochemical, small-molecule microarray, Cy5-labelled CALM1, plus calcium, artefact control for SMM control-protein annotation, profiling panel (AID 1112); conditions: Cy5-CALM1 binding fluorescence, higher = more signal;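 also: score merges spot fluorescence with signal to noise from triplicate slides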
# [16] = probe aWnt5a binding to arrayed compounds – biochemical, biotinylated probe, 635/667 nm fluorescence, primary screen (AID 1113); conditions: small-molecule microarray, higher = more signal;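 also: score merges 667 nm fluorescence intensity with signal-to-noise per printed feature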
# [17] = probe aShh binding to arrayed compounds – biochemical, biotinylated probe, 635/667 nm fluorescence, primary screen (AID 1114); conditions: small-molecule microarray, higher = more signal;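 also: probe is biotin-labelled aShh protein from a stem cell growth factor screen; measures binding of labelled protein to compounds printed on the slide; score merges feature fluorescence at 667 nm with signal-to-noise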
# [18] = probe aNog binding to arrayed compounds – biochemical, biotinylated probe, 635/667 nm fluorescence, primary screen (AID 1115); conditions: small-molecule microarray, higher = more signal;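 also: probe is biotinylated aNog protein used at 0.15 µg/mL for 1 h at 4 C; z-score combines 667 nm fluorescence of each spot with its signal to noise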
# [19] = biological target: Torsin-1A-interacting protein 1 (Homo sapiens) (UniProt Q5JTV8); assay: compound microarray binding of lysate hLAP1 – cell lysate, small-molecule microarray, COS7 lysate, 635/667 nm fluorescence, primary screen (AID 1116); conditions: 635 nm fluorescence, higher = more signal
# Chain of Torsin-1A-interacting protein 1 (Homo sapiens) (Q5JTV8 whole entry, looked up): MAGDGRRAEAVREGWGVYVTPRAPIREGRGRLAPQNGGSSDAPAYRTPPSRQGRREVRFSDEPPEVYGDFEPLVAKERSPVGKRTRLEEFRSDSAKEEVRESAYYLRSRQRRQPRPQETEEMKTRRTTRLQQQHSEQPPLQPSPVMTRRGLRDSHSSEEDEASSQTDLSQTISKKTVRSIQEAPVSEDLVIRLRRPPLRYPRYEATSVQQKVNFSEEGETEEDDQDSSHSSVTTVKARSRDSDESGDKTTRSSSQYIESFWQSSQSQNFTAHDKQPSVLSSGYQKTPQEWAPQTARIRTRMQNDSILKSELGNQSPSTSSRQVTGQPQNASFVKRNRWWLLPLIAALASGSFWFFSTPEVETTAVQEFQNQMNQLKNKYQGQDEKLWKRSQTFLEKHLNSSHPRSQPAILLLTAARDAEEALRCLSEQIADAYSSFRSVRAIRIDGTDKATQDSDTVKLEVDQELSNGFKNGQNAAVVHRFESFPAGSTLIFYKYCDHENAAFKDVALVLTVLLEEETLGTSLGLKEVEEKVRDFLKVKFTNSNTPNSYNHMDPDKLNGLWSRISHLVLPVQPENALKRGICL
# [20] = biological target: Alpha-bungarotoxin (Bungarus multicinctus) (UniProt P60615); assay: compounds binding labelled alpha-BTX control protein – biochemical, small-molecule microarray, Alexa647 label, 635/667 nm fluorescence, artefact control for SMM control protein annotation, profiling panel (AID 1117); conditions: alpha-BTX-A647 binding fluorescence, higher = more signal
# Chain of Alpha-bungarotoxin (Bungarus multicinctus) (P60615 whole entry, looked up): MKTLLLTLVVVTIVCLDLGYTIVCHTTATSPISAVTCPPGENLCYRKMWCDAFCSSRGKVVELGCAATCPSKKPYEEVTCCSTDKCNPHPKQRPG
Structure (SMILES),composite z-score [1],composite z-score [2],composite z-score [3],z-score [4],composite z-score [5],composite z-score [6],composite z-score [7],composite z-score [8],composite z-score [9],composite z-score [10],composite z-score [11],z-score [12],composite z-score [13],composite z-score [14],composite z-score [15],composite z-score [16],composite z-score [17],composite z-score [18],composite z-score [19],composite z-score [20]
[N-]=[N+]=Nc1ccccc1[C@H]1OC(c2ccc(OCCCO)cc2)=N[C@@]1(CCS(=O)(=O)c1ccccc1)C(=O)NCCN1CCOCC1,1.35,-0.135,0.775,-0.0945 (inactive),1.41,1.21,0.131,1.19,0.248,0.903,1.4,0.517,-0.354,0.757,-0.368,0.0246,0.315,1.03,0.936,0.755
[N-]=[N+]=Nc1ccccc1C[C@]1(C(N)=O)N=C(c2ccc(OCCCO)cc2)O[C@H]1c1ccccc1N=[N+]=[N-],0.902,0.504,0.676,-1.82 (inactive),0.856,0.966,0.188,-0.0523,-0.442,1.25,1.38,-2.55,-0.0114,1.55,0.873,0.0799,0.162,1.03,0.776,0.702
CCCCCCCCCCC(O)C1C=CC2C(=O)N(C)C(=O)C2N1Nc1ccc([N+](=O)[O-])cc1[N+](=O)[O-] (stereo not given),0.781,0.899,0.905,1.62 (inactive),0.141,0.461,-0.497,0.323,-0.57,0.894,1.38,-1.06,-0.323,1.62,1.05,0.0308,0.151,0.441,1.83,1.18
CN(C)C(=O)C1N=C(c2ccc(OCCCO)cc2)N(c2ccccc2)O1 (stereo not given),1.22,0.0309,-0.0552,-1.06 (inactive),1.5,1.13,0.662,0.739,0.726,-0.319,1.41,-0.842,1.28,1.21,-0.0846,-0.0486,-0.0733,-0.461,0.81,0.741
[N-]=[N+]=Nc1ccccc1C[C@]1(C(=O)N2CCOCC2)N=C(c2ccc(OCCCO)cc2)O[C@H]1c1ccccc1,1.11,1.45,1.03,-0.963 (inactive),1.16,1.29,0.307,1.01,1.93,0.52,1.04,-1.81,0.444,1.17,0.173,0.104,-0.153,0.347,1.18,1.31
COc1ccc([Si](C)(C)[C@H]2[C@H](CCO)O[C@@]3(C(=O)N(Cc4cccc(N5C(=O)COc6ccccc65)c4)c4ccccc43)[C@@H]2C)cc1,0.957,0.0114,0.122,-2.17 (inactive),-0.222,-0.585,-0.686,0.0253,0.125,-0.348,-0.502,-4.98,0.0828,0.851,0.675,-0.0417,-0.0146,0.26,0.474,0.252
COc1cc2c(cc1OC)CN(C(=O)[C@@H]1[C@H]3C(=O)O[C@H](c4ccccc4)[C@H](c4ccccc4)N3[C@H](c3ccc(OCCO)cc3)[C@@]13C(=O)Nc1ccccc13)CC2,1.41,0.0269,0.0159,0.576 (inactive),1.4,1.17,0.399,1.07,0.343,0.508,1.44,-1.68,0.351,1.04,0.0568,0.133,0.0328,-0.592,1.14,1.91
C=CCOC(=O)[C@H]1[C@@H]2C(=O)O[C@@H](c3ccccc3)[C@@H](c3ccccc3)N2[C@@H](c2ccc(OCCOC(=O)[C@@H]3C[C@@H]4C(=O)N[C@@H](CCCCNC(C)=O)C(=O)N4[C@@H]3c3ccc(O)cc3)cc2)[C@]12C(=O)Nc1ccc(I)cc12,0.95,0.0153,0.127,-0.151 (inactive),1.33,1.27,1.08,1.3,0.789,0.732,1.37,-1.14,0.637,0.48,-0.215,-0.0519,0.131,0.381,1.65,1.78
COC(=O)[C@@]1(Cc2ccc(F)cc2)[C@H]2c3cc(C(=O)N4CCCC4)n(CCc4ccc(O)c(O)c4)c3C[C@H]2CN1C(=O)c1ccccc1,0.391,1.8,1.04,-2.62 (inactive),-0.206,-1.73,-0.0942,-0.457,-0.359,1.1,-0.369,-1.79,-0.772,0.765,0.694,0.752,2.04,2.27,0.661,-0.125
NC(=O)N1C(=O)C2C(C1=O)C1C=C(CCCO)C2C(c2cccs2)N1Cc1cccc(OC(F)(F)F)c1 (stereo not given),1.41,-0.0349,-0.123,0.23 (inactive),0.493,0.177,0.121,0.211,-0.184,0.944,0.72,-0.933,-0.0132,0.155,0.632,-0.0721,0.723,-0.0132,1.06,0.797
CN1C(=O)C2C=CC(C(O)COCc3ccccc3)N(N(c3ccccc3)c3ccccc3)C2C1=O (stereo not given),0.35,0.553,0.815,0.915 (inactive),0.126,-0.588,0.238,0.127,-0.674,-0.101,1.31,-1.4,-0.142,1.41,0.667,0.0915,0.204,0.773,0.454,0.458
